Where a structure was tested more than once in an assay, its records may differ in their call. Activity calls are given as the source filed them. Rule for the calls: active = hit-call score of the fitted dose curve at least 0.9, where 1 is the maximum; inactive = score below 0.9.
Assay: CCTE_Shafer_MEA_acute_per_network_burst_spike_number_std: CCTE's Neural Acute Assay for Standard Deviation of Number of Spikes in a Network Burst, Shafer Lab (AID 2284020);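 note: fitted for decrease in spike-number SD versus DMSO so actives lower it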
Description: CCTE_Shafer_MEA_acute assay is conducted using Axion Biosystems 48 well microelectrode array (MEA) plates and Maestro recording system. Each well of the MEA plate contains a grid of 16 microelectrodes embedded in the culture surface. Electrically active cells, such as neurons, can be cultured over the electrodes, and electrical activity in these cells can be recorded extracellularly. The spontaneous firing of neurons is captured from each electrode on a microsecond timescale providing both temporally and spatially precise data. […] The CCTE_Shafer_MEA_acute assay uses primary cultures of rat cortical neurons. As these cultures mature over time, neural networks develop functional activity and form cohesive networks in which electrical activity can be highly coordinated. Baseline 40-minute recordings are made on days post-plating 13 or 15, followed by a secondary 40-minute recording after chemical exposure.CCTE_Shafer_MEA_acute_per_network_burst_spike_number_std is a component of the CCTE_Shafer_MEA_acute assay. It measures the standard deviation of the number of spikes (action potential firings) in a network burst (temporally-clustered group of spikes across multiple electrodes) during a recording in a microelectrode array (MEA) using Axion Biosystems Maestro 768 channel amplifier with the AxIS adaptive spike detector. The recordings before and after chemical treatment are used to calculate a percent change in the standard deviation of the number of spikes in network bursts in each well.Data from the assay component CCTE_Shafer_MEA_acute_burst_spike_number_std was analyzed into 1 assay endpoint. This assay endpoint, CCTE_Shafer_MEA_acute_burst_spike_number_std, was analyzed in the negative analysis fitting direction relative to DMSO as the negative control and baseline of activity. Using a type of functional reporter, gain or loss-of-signal activity can be used to understand electrical activity.
Spontaneous activity in the cortical cultures was recorded using an Axion Biosystems Maestro 768 channel amplifier and Axion Integrated Studios (AxIS) v1.8 (or later) software. The amplifier recorded from all channels simultaneously (gain = 1200 x; sampling rate = 12.5 kHz/channel): raw signals were filtered with a Butterworth band-pass filter (300-5000 Hz), which filters out slower local field potentials leaving only fast potentials, i.e., "spikes", arising from extracellular currents associated with action potentials (Pine 2006; Wheeler and Nam 2011). On-line spike detection of filtered signals was conducted with the AxIS adaptive spike detector, using a threshold of 8x the root mean squared (rms) noise on each channel. Any electrodes with rms noise levels greater than 5 uV were grounded (e.g., no data were recorded). Once grounded, an electrode was grounded for the duration of the experiment. All recordings were conducted at 37 C. Wells were deemed usable if on the day of the exposure >/= 10 electrodes were active (defined as >/= 5 spikes/min). On DIV 13 or 15, a minimum of three wells from one cortical culture preparation were treated with each compound (0.03-40 uM). Prior to recording baseline activity, each mwMEA plate was placed in the Maestro at 37 C and allowed to sit for 20 min while firing rates stabilized. Baseline activity (40 min) was recorded before the addition of each compound. An additional 40 min of spontaneous activity was recorded in the presence of each compound. Changes in network parameters relative to baseline were assessed following compound treatment.

Row | Structure (SMILES) | outcome | AC50
1 | C=CC(N)=O | inactive | 
2 | CCC(C)c1cc([N+](=O)[O-])cc([N+](=O)[O-])c1O (configuration not stated) | inactive | 
3 | CO/C=C(/C(=O)OC)c1ccccc1COc1cccc(C(F)(F)F)n1 | inactive | 
4 | ClC1=C(Cl)[C@]2(Cl)[C@@H]3[C@@H]4C[C@@H]([C@H]5O[C@@H]45)[C@@H]3[C@@]1(Cl)C2(Cl)Cl |  | 0.338 µM (active)
5 | CCCCCCCCCc1ccc(O)cc1 |  | 9.3 µM (active)
6 | CC#Cc1cc(C)nc(Nc2ccccc2)n1 |  | 4.76 µM (active)
7 | COS(=O)(=O)OC | inactive | 
8 | CCC(C)(CC)c1cc(NC(=O)c2c(OC)cccc2OC)on1 | inactive | 
9 | CCSC(=O)N(CC)C1CCCCC1 |  | 8.39 µM (active)
10 | c1ccc(-c2ccccc2)cc1 | inactive | 
11 | CCC(C)(c1ccc(O)cc1)c1ccc(O)cc1 | inactive | 
12 | Nc1ccc(-c2ccc(N)cc2)cc1 | inactive | 
13 | Oc1ccc(C(c2ccc(O)cc2)(C(F)(F)F)C(F)(F)F)cc1 | inactive | 
14 | CC(C)C(=O)OCC(C)(C)C(OC(=O)C(C)C)C(C)C (configuration not stated) | inactive | 
15 | O=C(NC(=O)c1c(F)cccc1F)Nc1cc(Cl)c(OC(F)(F)C(F)F)c(Cl)c1 | inactive | 
16 | CC(c1ccc(O)cc1)(c1ccc(O)cc1)c1ccc(O)cc1 | inactive | 
17 | ClC1=C(Cl)[C@]2(Cl)[C@@H]3[C@@H](Cl)[C@H]4O[C@H]4[C@@H]3C1(Cl)C2(Cl)Cl |  | 0.248 µM (active)
18 | O=C(N[C@H]1CN2CCC1CC2)c1cc2ccoc2cn1 | inactive | 
19 | ClC1=C(Cl)[C@]2(Cl)[C@@H]3[C@H]4C[C@H]([C@@H]5O[C@H]45)[C@@H]3[C@@]1(Cl)C2(Cl)Cl | inactive | 
20 | CCCCCCCCCC[N+](C)(C)CCCCCCCCCC |  | 5.37 µM (active)
21 | Clc1ccc(C(Cl)(Cl)Cl)cc1 | inactive | 
22 | COc1ccc(O)c(C(C)(C)C)c1 | inactive | 0.0903 µM (active)
23 | CN(C)CCO | inactive | 
24 | ClC(Cl)=C(c1ccc(Cl)cc1)c1ccc(Cl)cc1 | inactive | 
25 | O=C(O)C(F)(F)C(F)(F)C(F)(F)C(F)(F)C(F)(F)F | inactive | 
26 | CCCN(CCC)N=O | inactive | 

— PubChem BioAssay (EPA / NIEHS)
